The structures appear in SMILES notation. Inconclusive results are not listed. A number with no mark means an inactive call. Unless noted, calls come from the whole dose curve; as a rule, active = well fitted cell-killing curve with a large enough effect in the repeat runs; inconclusive = weak or mixed curves, or effect the other way; inactive = flat fitted curve, though single readings scatter.
% is set by controls: 0 for no effect and ±100 for the full control effect.

One assay in a line: qHTS assay to identify small molecule agonists of the TGF-beta/Smad signaling pathway - cell viability counter screen (AID 1346829). Note: top concentration of the series differs between compounds; nearly all actives have a fitted effect of over 45% in size. The conditions noted are these: SBE-bla HEK293T viability, CellTiter-Glo luminescence, 5 h; series mostly up to 76.8 µM; activity change, negative = cytotoxicity: at the top concentration. An outline of the steps: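 After overnight seating at 37 C and 5% CO2, reporter cells got compounds for 5 hr and FRET substrate for 2 hr; cell viability then came from CellTiter-Glo luminescence.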
With `CC(C)NC(=O)c1ccccc1N`, the “activity change, negative = cytotoxicity” value was -1.18%.

For `CCc1ccc2c(c1)C(=O)c1ccccc1C2=O`, the “activity change, negative = cytotoxicity” value was 0.955%. The same measure, in the same setting: the result for `COC(=O)Cc1cccc2ccccc12` reads -1.91%.

Consider `CC(C)C[C@H](NC(=O)[C@H](Cc1ccccc1)NC(=O)c1cnccn1)B(O)O`, for which the “activity change, negative = cytotoxicity” value is 4.02% [at 35.3 µM]. Still for that read-out and setting: the result for `CC(C)(C(=O)O)c1ccc(C(O)CCCN2CCC(C(O)(c3ccccc3)c3ccccc3)CC2)cc1` (configuration not stated) reads -11.4% [at 35.3 µM]. Turning to `CCCc1ccc(OC)cc1`, the “activity change, negative = cytotoxicity” value is 28.7%. Same read-out and setting: the same measure for `O=C1CCCN1CCO`: -16.7%. On the same count and under the same terms, the result for `O=C(Cl)c1ccc(F)c(Cl)c1` reads 9.89%. Consider `O=C(O)CCc1nc2ccccc2[nH]1`, for which the “activity change, negative = cytotoxicity” value is -1.5% [at 35.3 µM]. Same read-out and setting: the result for `Nc1cccc2c(=O)[nH][nH]c(=O)c12` reads -2.12%; that for `O=C(C1CCCCC1)N1CC(=O)N2CCCc3ccccc3C2C1` (configuration not stated), -7.25% [at 35.3 µM]. The same measure, in the same setting: the result for `N#CCCCC(C#N)CCC#N` (configuration not stated) reads -6.05%. Consider `CCCCCO`, for which the “activity change, negative = cytotoxicity” value was 0.604%.

As to `O=C(OCCN1CCOCC1)c1cccnc1Nc1cccc(C(F)(F)F)c1`, the “activity change, negative = cytotoxicity” value was -4.4% [at 35.3 µM].

With `C[C@H](N)C(=O)N[C@@H](C)C(=O)NC1[C@H]2CN(c3nc4c(cc3F)c(=O)c(C(=O)O)cn4-c3ccc(F)cc3F)C[C@@H]12` (some centres not stated), the “activity change, negative = cytotoxicity” value was 1.33% [at 35.3 µM]. On the same count and under the same terms, the result for `CS(C)=O` reads 0.518%. On the same count and under the same terms, the same measure for `CC(CCl)OC(C)CCl` (configuration not stated): -0.785%; for `O=c1[nH][nH]c2ccccc12`: 10.3%.

A short description of a further assay: qHTS assay to identify small molecule agonists of the TGF-beta/Smad signaling pathway (AID 1346859; active = well fitted activation curve with a large enough effect in the signal ratio in the repeat runs, not every such curve was filed as active; the % refers to the signal ratio). The conditions noted are these: SBE-bla HEK293T, TGF-beta/Smad beta-lactamase reporter, 5 h; series mostly up to 76.8 µM; activation: at the top concentration. Summed up:
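Fluorescence (ex 405 nm; em 460 and 530 nm) was read 2 h after LiveBLAzer FRET substrate at RT. The preceding compound treatment of overnight-plated SBE-bla HEK293T cells lasted 5 h at 37 C.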
In the case of `Nc1nc(Cl)nc2c1ncn2[C@H]1C[C@H](O)[C@@H](CO)O1`, the “activation” value is 0.302%. The same measure, in the same setting: the same measure for `CCCCOC(=O)CC#N`: 2.36%; for `CC(C)=CCCC(C)C=O` (configuration not stated): -0.459%. The same measure, in the same setting: the same measure for `CCC(C)CCCC(C)(C)O` (configuration not stated): 3.48%. For the molecule `CC1(COc2ccc(CC3SC(=O)NC3=O)cc2)CCCCC1` (configuration not stated), the “activation” value is -4.9% [at 35.3 µM]. Still for that read-out and setting: the same measure for `Cc1c(Nc2ncccc2C(=O)O)cccc1C(F)(F)F`: -2.63% [at 35.3 µM]. The same measure, in the same setting: the result for `CC(C)C/C=C(\C=O)c1ccccc1` reads -0.0538%; that for `CC/C=C\CCO`, 0.394%. The same measure, in the same setting: the same measure for `CCCCCCCCCCCCCCCCN`: 0.444% [at 35.3 µM]; for `O=C(OCCCCCOC(=O)c1ccccc1)c1ccccc1`: 0.0482%; for `C=CC(C)CCC=C(C)C` (configuration not stated): -0.217%.

With `O=[N+]([O-])c1cccc(I)c1`, the “activation” value is -4.21%. On to `CC(CC(C#N)(c1ccccc1)C(C)C)N(C)C` (configuration not stated), for which the “activation” value is 0.535% [at 35.3 µM]. Turning to `Nc1ccc(-c2ccc(F)cc2)cc1`, the “activation” value was -3.45%. Regarding `CCCC(=O)OCCC(C)C`, the “activation” value is 5.18%. The same measure, in the same setting: the same measure for `CC(C)NC(=O)c1ccccc1N`: 1.67%; for `NC(=O)c1ccccc1C(N)=O`: 0.232%; for `CCc1ccc2c(c1)C(=O)c1ccccc1C2=O`: -1.32%.

For `COC(=O)Cc1cccc2ccccc12`, the “activation” value is -0.0026%.

For `CC(C)C[C@H](NC(=O)[C@H](Cc1ccccc1)NC(=O)c1cnccn1)B(O)O`, the “activation” value was 5.9% [at 35.3 µM].

On to `CC(C)(C(=O)O)c1ccc(C(O)CCCN2CCC(C(O)(c3ccccc3)c3ccccc3)CC2)cc1` (configuration not stated), for which the “activation” value was -2.16% [at 35.3 µM]. The same measure, in the same setting: the result for `CCCc1ccc(OC)cc1` reads 0.129%; that for `O=Cc1ccc([N+](=O)[O-])cc1`, 1.78%. Regarding `O=C1CCCN1CCO`, the “activation” value is 0.862%. Still for that read-out and setting: the result for `O=C(Cl)c1ccc(F)c(Cl)c1` reads 0.29%; that for `O=C(O)CCc1nc2ccccc2[nH]1`, -3.02% [at 35.3 µM]; that for `Nc1cccc2c(=O)[nH][nH]c(=O)c12`, 0.446%. Still for that read-out and setting: the result for `N#CCCCC(C#N)CCC#N` (configuration not stated) reads 2.51%; that for `O=C(O)c1cccc(C(=O)O)c1C(=O)O`, 0.438%.

Take `CCCCCO`: the “activation” value was 4%. On the same count and under the same terms, the same measure for `O=C(OCCN1CCOCC1)c1cccnc1Nc1cccc(C(F)(F)F)c1`: -5.97% [at 35.3 µM].

In the case of `CS(C)=O`, the “activation” value was -0.104%. On the same count and under the same terms, the result for `CC(CCl)OC(C)CCl` (configuration not stated) reads -1.29%.

In the case of `O=c1[nH][nH]c2ccccc12`, the “activation” value is -0.181%.

The values are drawn from PubChem BioAssay (Tox21).
